Data as given in PubChem BioAssay (NCI).
About 83,000 compounds went through this panel and 20% of them were active in at least one assay; those are over-represented in the sample as a whole.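 Interpretation: 100, growth as untreated; towards 0, rising growth inhibition; 0, no net growth; 0 to -100, cell death. Compounds scoring below 10 were considered active.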 The source made the active and inactive calls.

What was measured:
Assay in all cases: NCI-60 one-dose screen, 48 h (100 = growth as untreated, 0 = no growth, -100 = all killed)
Details in all cases: 10 µM
SN12C renal = test system: SN12C renal
UO-31 renal = test system: UO-31 renal
TK-10 renal = test system: TK-10 renal
ACHN renal = test system: ACHN renal
CAKI-1 renal = test system: CAKI-1 renal
A498 renal = test system: A498 renal
CCRF-CEM leukemia = test system: CCRF-CEM leukemia
MOLT-4 leukemia = test system: MOLT-4 leukemia
SR leukemia = test system: SR leukemia

Measured: growth

Clc1ccc(/C=C2\CCCC3=C2N=C2SC=NN2C3c2ccc(Cl)cc2)cc1 (stereo unspecified)
inactive: SN12C renal 104% | UO-31 renal 86.5% | TK-10 renal 112% | ACHN renal 103% | CAKI-1 renal 106% | A498 renal 81.7% | CCRF-CEM leukemia 86.6% | MOLT-4 leukemia 99% | SR leukemia 76.3%

Cc1[nH]nc2c1C(c1cnn(C)c1)C(C#N)=C(N)O2 (stereo unspecified)
inactive: SN12C renal 103% | UO-31 renal 81.3% | TK-10 renal 102% | ACHN renal 104% | CAKI-1 renal 102% | A498 renal 69.9% | CCRF-CEM leukemia 101% | MOLT-4 leukemia 98.6% | SR leukemia 89.3%

CSc1nn(-c2ccccc2)c2ncnc(Oc3ccccc3)c12
active: UO-31 renal 7.79%
inactive: SN12C renal 86.2% | TK-10 renal 106% | ACHN renal 106% | CAKI-1 renal 88.7% | A498 renal 138% | CCRF-CEM leukemia 89.6% | MOLT-4 leukemia 97.3% | SR leukemia 84%

COc1cc2cc3c(nc2cc1OC)CCN3Cc1ccc(NC(=O)Nc2ccc(F)cc2F)cc1
inactive: SN12C renal 79.9% | UO-31 renal 68.9% | TK-10 renal 94.6% | ACHN renal 85.2% | CAKI-1 renal 62.3% | A498 renal 49.4% | CCRF-CEM leukemia 71.7% | MOLT-4 leukemia 58.9% | SR leukemia 62.1%

S=C1SCC(c2ccccc2)S1 (stereo unspecified)
inactive: SN12C renal 101% | UO-31 renal 104% | TK-10 renal 107% | ACHN renal 101% | CAKI-1 renal 97.1% | A498 renal 102% | CCRF-CEM leukemia 101% | MOLT-4 leukemia 107% | SR leukemia 103%

Cc1ccc(C)c(C(O)(c2cc(C)ccc2C)C2(O)CCCCC2)c1
inactive: SN12C renal 96.8% | UO-31 renal 87.7% | TK-10 renal 89.8% | ACHN renal 89% | CAKI-1 renal 80.5% | A498 renal 94.5% | CCRF-CEM leukemia 94.3% | MOLT-4 leukemia 71.5% | SR leukemia 85.1%

COc1ccc(/C=C2/CN(C(=O)c3ccc(C)cc3)C/C(=C\c3ccc(OC)cc3)C2=O)cc1
inactive: SN12C renal 90.7% | UO-31 renal 58.5% | TK-10 renal 113% | ACHN renal 92% | CAKI-1 renal 85.2% | A498 renal 89.4% | CCRF-CEM leukemia 71.3% | MOLT-4 leukemia 69.3% | SR leukemia 12.8%

CC(C)(C#N)Nc1ccccc1
inactive: SN12C renal 98.8% | UO-31 renal 103% | TK-10 renal 115% | ACHN renal 97.8% | CAKI-1 renal 83.5% | A498 renal 103% | CCRF-CEM leukemia 97.1% | MOLT-4 leukemia 102% | SR leukemia 116%

N=C(N)c1ccc(-c2ccc(-c3cccs3)o2)cc1
active: MOLT-4 leukemia -2.16% | SR leukemia -24.5%
inactive: SN12C renal 54.5% | UO-31 renal 65.9% | TK-10 renal 96.5% | ACHN renal 62.7% | CAKI-1 renal 37.8% | A498 renal 33.5% | CCRF-CEM leukemia 19.9%

CC/C(=C(/c1ccc(OCCN(C)C)cc1)c1ccc(OC(=O)CCCCC(=O)c2c(C)[nH]c(/C=C3\N=C(c4ccc[nH]4)C=C3OC)c2C)cc1)c1ccccc1
active: CCRF-CEM leukemia 9.97%
inactive: SN12C renal 62.3% | UO-31 renal 45.4% | TK-10 renal 103% | ACHN renal 67.1% | CAKI-1 renal 47.6% | A498 renal 75.7% | MOLT-4 leukemia 26.7% | SR leukemia 45.3%

Cc1cc(C)c2c(n1)sc1c(Nc3ccc(Cl)cc3)ncnc12
inactive: TK-10 renal 47.7% | CAKI-1 renal 12.1%
active: SN12C renal -20.9% | UO-31 renal -19.8% | ACHN renal 1.33% | A498 renal -9.23% | CCRF-CEM leukemia 4.05% | MOLT-4 leukemia -6.2% | SR leukemia 3.86%

CCOC(=O)N/N=C\C(C)=N\NC(=O)OCC
inactive: SN12C renal 94.6% | UO-31 renal 85.1% | TK-10 renal 98.8% | ACHN renal 99.4% | CAKI-1 renal 90.1% | A498 renal 103% | CCRF-CEM leukemia 93.6% | MOLT-4 leukemia 101% | SR leukemia 96.6%

COc1ccc2c(c1)O/C(=C\c1ncc([N+](=O)[O-])n1C)C2=O
active: SN12C renal -8.55% | UO-31 renal -39.2% | TK-10 renal -27.3% | ACHN renal 0.77% | CAKI-1 renal -26.7% | A498 renal -77.7% | CCRF-CEM leukemia 4.88% | MOLT-4 leukemia 2.86% | SR leukemia 7.55%

C#Cc1ccc(-n2c(/C=C/c3ccc4ccccc4c3)nc3ncccc3c2=O)cc1
active: A498 renal -2.88% | CCRF-CEM leukemia 2.66% | MOLT-4 leukemia 4.88% | SR leukemia 4.43%
inactive: SN12C renal 28.9% | UO-31 renal 13.7% | TK-10 renal 21.4% | ACHN renal 23.1% | CAKI-1 renal 13%

CS(=O)(=O)Nc1ccc(Nc2c3ccccc3nc3cc(N)ccc23)cc1
active: SN12C renal 5.31% | MOLT-4 leukemia 5.41% | SR leukemia 8.53%
inactive: UO-31 renal 28.6% | TK-10 renal 62.3% | ACHN renal 24.9% | CAKI-1 renal 19.9% | A498 renal 57.1%

COc1cc(Cl)cc(-c2nn(-c3cccc(NC(=O)Nc4ccc(Cl)c(Cl)c4)c3)cc2-c2ccncc2)c1
active: UO-31 renal 0.635% | ACHN renal 9.65% | CAKI-1 renal 7.49% | A498 renal -9.54% | CCRF-CEM leukemia 5.73% | MOLT-4 leukemia -16.1% | SR leukemia -18.5%
inactive: SN12C renal 15.5% | TK-10 renal 19.8%

CC(C)(C)c1cc(Br)cc(C(C)(C)C)c1O
inactive: SN12C renal 96.5% | UO-31 renal 86.6% | TK-10 renal 113% | ACHN renal 106% | CAKI-1 renal 89.5% | A498 renal 120% | MOLT-4 leukemia 96% | SR leukemia 92.3%

c1ccc(CP(Cc2ccccc2)c2ccccc2)cc1
inactive: SN12C renal 100% | UO-31 renal 73.8% | TK-10 renal 98.6% | ACHN renal 102% | CAKI-1 renal 92.3% | A498 renal 103% | CCRF-CEM leukemia 89.5% | MOLT-4 leukemia 92.5% | SR leukemia 82.3%

COc1ccc(-c2nc3sc(-c4ccc(OC)cc4)c(-c4ccc(OC)cc4)n3c2/C=C/c2ccc(C(C)C)cc2)cc1
inactive: SN12C renal 99.2% | UO-31 renal 83.6% | TK-10 renal 97.7% | ACHN renal 97.9% | CAKI-1 renal 82.2% | A498 renal 99.1% | CCRF-CEM leukemia 96% | SR leukemia 97.4%

Nc1c(C(=O)Nc2ccccc2)sc2nc3c(cc12)C(O)CCC3 (stereo unspecified)
inactive: SN12C renal 39.6% | UO-31 renal 49.4% | TK-10 renal 69.8% | ACHN renal 48.2% | CAKI-1 renal 41.4% | CCRF-CEM leukemia 14.2% | MOLT-4 leukemia 11.9%
active: A498 renal -10.1% | SR leukemia 7.36%

COc1cc(-c2cc(/C=C3\C(=O)Nc4cc(Cl)ccc43)[nH]n2)cc(OC)c1OC
inactive: SN12C renal 12.1% | UO-31 renal 30.4% | TK-10 renal 60.9% | ACHN renal 58% | CAKI-1 renal 38.8% | A498 renal 50.4% | CCRF-CEM leukemia 13.2% | MOLT-4 leukemia 13.5% | SR leukemia 16.8%

COc1ccc(-c2cc(/C=C3\C(=O)Nc4ccc(OC)cc43)[nH]n2)cc1
inactive: SN12C renal 42.7% | UO-31 renal 40.6% | TK-10 renal 48.9% | ACHN renal 52.5% | CAKI-1 renal 33% | A498 renal 23.3% | CCRF-CEM leukemia 18.1% | MOLT-4 leukemia 27% | SR leukemia 20.1%

COc1cc(/C=C2\CCCC3=C2N=C2SC=NN2C3c2cc(OC)c(OC)c(OC)c2)cc(OC)c1OC (stereo unspecified)
inactive: UO-31 renal 36% | TK-10 renal 17.5% | ACHN renal 15.3% | A498 renal 24.5%
active: SN12C renal 7.13% | CAKI-1 renal 9.47% | CCRF-CEM leukemia 2.74% | MOLT-4 leukemia -2.28% | SR leukemia 7.88%

COc1ccc(-n2c(SCc3cc(OC)c(OC)c(OC)c3)nc3ccc(C)cc3c2=O)cc1
inactive: SN12C renal 82.2% | UO-31 renal 47.2% | TK-10 renal 94.2% | ACHN renal 66.7% | CAKI-1 renal 54.2% | A498 renal 38% | MOLT-4 leukemia 56% | SR leukemia 23%

COc1cc(/C=C\c2cc(OC)c(OC)c(OC)c2)cc(NS(=O)(=O)c2ccc(Cl)cc2)c1OC
inactive: SN12C renal 27.2% | UO-31 renal 35.9% | TK-10 renal 55.2% | ACHN renal 39% | CAKI-1 renal 37.1% | CCRF-CEM leukemia 14.6% | SR leukemia 14.4%
active: A498 renal -5.88%

O=C1/C(=C\c2ccccc2)CN(C(=O)c2ccccc2)C/C1=C\c1ccccc1
active: SN12C renal 5.88% | ACHN renal 3.54% | CCRF-CEM leukemia -0.797% | MOLT-4 leukemia 2.87% | SR leukemia -33%
inactive: UO-31 renal 43% | TK-10 renal 69.8% | CAKI-1 renal 33.3% | A498 renal 45.1%

CCOC(=O)c1ccoc1
inactive: SN12C renal 103% | UO-31 renal 95.4% | TK-10 renal 109% | ACHN renal 96.5% | CAKI-1 renal 98.1% | A498 renal 73.7% | CCRF-CEM leukemia 100% | MOLT-4 leukemia 90.1% | SR leukemia 86.4%

COc1cc(NC(=O)CCSc2nc3ccc(Cl)cc3c(=O)n2Cc2ccccc2)cc(OC)c1OC
inactive: SN12C renal 80% | UO-31 renal 74.1% | TK-10 renal 109% | ACHN renal 45.9% | CAKI-1 renal 63.7% | A498 renal 33.5% | CCRF-CEM leukemia 78.1% | MOLT-4 leukemia 60.6% | SR leukemia 66.5%

O=c1oc2cc(OS(=O)(=O)c3ccccc3)ccc2c2c1CCCCC2
inactive: SN12C renal 61.4% | UO-31 renal 59.4% | TK-10 renal 67.9% | ACHN renal 82.2% | CAKI-1 renal 73.9% | A498 renal 48.9% | CCRF-CEM leukemia 37.2% | MOLT-4 leukemia 31.4%
active: SR leukemia 7%

O=C1/C(=C\c2ccc(Cl)cc2)CN(C(=S)Nc2ccccc2)C/C1=C\c1ccc(Cl)cc1
active: SN12C renal -52% | UO-31 renal -95% | TK-10 renal -60.5% | ACHN renal -86.8% | CAKI-1 renal -17.6% | CCRF-CEM leukemia -2.03% | MOLT-4 leukemia 5.1% | SR leukemia -15.1%

COc1ccc(Nc2ccnc(NCCNc3ccnc4cc(Cl)ccc34)n2)cc1
inactive: SN12C renal 57.7% | UO-31 renal 44.8% | TK-10 renal 71.6% | ACHN renal 57.3% | A498 renal 37.3% | CCRF-CEM leukemia 42.1% | MOLT-4 leukemia 18%
